The source of these data is PubChem BioAssay (EPA / NIEHS).

What all share (settings): mRNA level, 48 h; actives raise or lower the signal
Read-out in experiment [1]: Apoptosis regulator Bcl-2 (Homo sapiens) (UniProt P10415)
The experiment is described as follows: LTEA_HepaRG_BCL2: Life Technologies and Expression Analysis (LTEA) Assay for Bcl-2 gene using HepaRG (AID 2283475). The method, boiled down:
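Each chemical was tested in duplicate on HepaRG cultures held in serum-free induction medium for 48 h, highest concentration 100 uM with half-log dilutions. Transcript levels came from multiplexed qRT-PCR, normalised to housekeeping genes; activity was scored in either direction relative to DMSO.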

Read-out in the next experiment: Caspase-3 (Homo sapiens) (UniProt P42574)
Briefly: LTEA_HepaRG_CASP3: Life Technologies and Expression Analysis (LTEA) Assay for cysteine-aspartic acid protease (CASP3) using HepaRG (AID 2283477). Summed up:
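Differentiated human HepaRG cells in serum-free induction medium were exposed 48 h to 8-point half-log concentrations from 100 uM (0.5% DMSO vehicle). CASP3 mRNA was measured by qRT-PCR, normalised to ACTB, GAPDH and POLR2A, with bidirectional fitting against DMSO.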

Read-out in experiment [2]: Cytochrome P450 (CYP24A1), CYP24A1 (gene 1591)
The experiment is described as follows: LTEA_HepaRG_CYP24A1: Life Technologies and Expression Analysis (LTEA) Assay for Cytochrome P450 (CYP24A1) using HepaRG (AID 2283478). Summed up:
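Differentiated HepaRG cells, pre-cultured 48 h, were exposed in duplicate for 48 h in serum-free induction medium to 8 half-log concentrations (top 100 uM, 0.5% DMSO). CYP24A1 mRNA was quantified by TaqMan qRT-PCR, normalized to ACTB/GAPDH/POLR2A, fitted bidirectionally versus DMSO.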

Read-out in experiment [3]: Cytochrome P450 (CYP1A2), CYP1A2 (gene 1544)
The experiment is described as follows: LTEA_HepaRG_CYP1A2: Life Technologies and Expression Analysis (LTEA) Assay for Cytochrome P450 (CYP1A2) using HepaRG (AID 2283479). The method, boiled down:
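Differentiated human HepaRG cells in serum-free induction medium were exposed in duplicate for 48 h to 8-point half-log concentrations up to 100 uM in 0.5% DMSO. CYP1A2 mRNA measured by qRT-PCR, normalized to ACTB, GAPDH, POLR2A; bidirectional fit vs DMSO.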

Read-out in experiment [4]: cysteine-aspartic acid protease (CASP8), CASP8 (gene 841)
The experiment is described as follows: LTEA_HepaRG_CASP8: Life Technologies and Expression Analysis (LTEA) Assay for cysteine-aspartic acid protease (CASP8) using HepaRG (AID 2283480). The method, boiled down:
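qRT-PCR readout of CASP8 mRNA, normalized to three housekeeping genes, after 48 h chemical exposure of HepaRG cells; 8-point half-log series, top 100 uM, 0.5% DMSO vehicle. Bidirectional curve fitting against DMSO baseline.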

Read-out in experiment [5]: Cytochrome P450 (CYP2B6), CYP2B6 (gene 1555)
The experiment is described as follows: LTEA_HepaRG_CYP2B6: Life Technologies and Expression Analysis (LTEA) Assay for Cytochrome P450 (CYP2B6) using HepaRG (AID 2283481). The method, boiled down: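 Differentiated HepaRG cells, serum-free induction medium, exposed 48 h in duplicate to 8-point half-log concentrations from 100 uM in 0.5% DMSO. CYP2B6 mRNA by qRT-PCR, normalized to ACTB, GAPDH, POLR2A; bidirectional fit versus DMSO.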

Read-out in experiment [6]: Cytochrome P450 2C19 (Homo sapiens) (UniProt P33261)
Briefly: LTEA_HepaRG_CYP2C19: Life Technologies and Expression Analysis (LTEA) Assay for CYP2C19 using HepaRG (AID 2283482). Summed up: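 Differentiated human HepaRG cells were exposed for 48 h in serum-free induction medium to 8 concentrations (top 100 uM, half-log steps, 0.5% DMSO). CYP2C19 mRNA was measured by qRT-PCR, normalized to ACTB/GAPDH/POLR2A, and fitted bidirectionally against DMSO.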

Read-out in the next experiment: CYP2C8 (gene 1558)
The experiment is described as follows: LTEA_HepaRG_CYP2C8: Life Technologies and Expression Analysis (LTEA) Assay for CYP2C8 using HepaRG (AID 2283483). The method, boiled down: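 HepaRG (human liver line), 48 h chemical exposure, 8-pt half-log series from 100 uM, 0.5% DMSO vehicle. Readout: CYP2C8 transcript by qRT-PCR, housekeeping-normalized. Bidirectional fit vs DMSO baseline.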

Read-out in another experiment: CYP2C9 (gene 1559)
The experiment is described as follows: LTEA_HepaRG_CYP2C9: Life Technologies and Expression Analysis (LTEA) Assay for CYP2C9 using HepaRG (AID 2283484). The method, boiled down: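 HepaRG, 48 h dosing, 8-pt half-log series, top 100 uM, 0.5% DMSO vehicle. Read-out: CYP2C9 transcript by TaqMan qRT-PCR, housekeeping-normalized (ACTB/GAPDH/POLR2A). Gain or loss fitted vs DMSO baseline.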

Read-out in the next experiment: CYP2E1 (gene 1571)
The experiment is described as follows: LTEA_HepaRG_CYP2E1: Life Technologies and Expression Analysis (LTEA) Assay for CYP2E1 using HepaRG (AID 2283485). The method, boiled down:
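Assay uses 48 h exposure of HepaRG hepatic cells, eight concentrations to 100 uM. Expression of CYP2E1 is quantified by TaqMan qRT-PCR with ACTB, GAPDH and POLR2A normalization; curves fitted in both directions relative to vehicle.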

Read-out in the next experiment: CYP4A11 (gene 1579)
Briefly: LTEA_HepaRG_CYP4A11: Life Technologies and Expression Analysis (LTEA) Assay for CYP4A11 using HepaRG (AID 2283486). Summed up: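 Differentiated HepaRG cells, serum-free induction medium, exposed 48 h in duplicate to 8-point half-log series from 100 uM in 0.5% DMSO. CYP4A11 mRNA measured by qRT-PCR, normalized to ACTB, GAPDH, POLR2A; bidirectional fit versus DMSO.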

Read-out in experiment [7]: DNA damage-inducible transcript 3 (DDIT3), DDIT3 (gene 1649)
The experiment is described as follows: LTEA_HepaRG_DDIT3: Life Technologies and Expression Analysis (LTEA) Assay for DNA damage-inducible transcript 3 (DDIT3) using HepaRG (AID 2283488). The method, boiled down:
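Eight-point concentration-response (100 uM highest, half-log dilutions) in HepaRG, 48 h, duplicate wells. Endpoint: qRT-PCR mRNA, normalized (ACTB, GAPDH, POLR2A), bidirectional fitting with DMSO as baseline.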

Read-out in experiment [8]: Pro-epidermal growth factor (Homo sapiens) (UniProt P01133)
Briefly: LTEA_HepaRG_EGF: Life Technologies and Expression Analysis (LTEA) Assay for Epidermal growth factor (EGF) using HepaRG (AID 2283489). Summed up: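 Differentiated human HepaRG cells, plated 48 h then switched to serum-free induction medium, were exposed for 48 h to test chemicals (8-point half-log series, top 100 uM, 0.5% DMSO). EGF mRNA was quantified by qRT-PCR, normalized to ACTB, GAPDH, POLR2A.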

Read-out in experiment [9]: Early growth response protein 1 (EGR1) transcription factor, EGR1 (gene 1958)
Briefly: LTEA_HepaRG_EGR1: Life Technologies and Expression Analysis (LTEA) Assay for Early growth response protein 1 (EGR1) transcription factor using HepaRG (AID 2283490). Summed up:
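HepaRG, 48 h exposure, 8-pt half-log series from 100 uM, 0.5% DMSO vehicle; EGR1 transcript by TaqMan qRT-PCR (Fluidigm array), housekeeping-normalized; bidirectional fit relative to DMSO baseline.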

Read-out in experiment [10]: Ezrin (EZR), EZR (gene 7430)
The experiment is described as follows: LTEA_HepaRG_EZR: Life Technologies and Expression Analysis (LTEA) Assay for Ezrin (EZR) using HepaRG (AID 2283491). Summed up:
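Read-out is EZR transcript level by qRT-PCR, normalized to three housekeeping genes and fitted bidirectionally against the DMSO control. Human HepaRG cells received test chemicals for 48 h at eight half-log concentrations up to 100 uM in 0.5% DMSO.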

Read-out in another experiment: CYP3A5 (gene 1577)
Briefly: LTEA_HepaRG_CYP3A5: Life Technologies and Expression Analysis (LTEA) Assay for CYP3A5 using HepaRG (AID 2283493). The method, boiled down: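 Readout was CYP3A5 mRNA by qRT-PCR. HepaRG cultures were exposed for 48 h in serum-free induction medium to chemicals at up to 100 uM, and responses were fitted in both directions relative to DMSO vehicle.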

Read-out in experiment [11]: Fatty Acid-Binding Protein 1 (FABP1), FABP1 (gene 2168)
Briefly: LTEA_HepaRG_FABP1: Life Technologies and Expression Analysis (LTEA) Assay for Fatty Acid-Binding Protein 1 (FABP1) using HepaRG (AID 2283494). The method, boiled down:
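qRT-PCR readout of FABP1 transcript (normalized to three housekeeping genes) after 48 h chemical exposure of HepaRG cells; eight concentrations, half-log steps, max 100 uM, 0.5% DMSO vehicle; gain or loss fitted relative to DMSO baseline.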

Read-out in experiment [12]: Cytochrome P450 3A4 (Homo sapiens) (UniProt P08684)
The experiment is described as follows: LTEA_HepaRG_CYP3A4: Life Technologies and Expression Analysis (LTEA) Assay for CYP3A4 using HepaRG (AID 2283487). Summed up:
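HepaRG, 48 h exposure, 8-pt CRC from 100 uM (half-log), 0.5% DMSO, duplicates; serum-free induction medium. Readout: CYP3A4 mRNA, qRT-PCR, ACTB/GAPDH/POLR2A normalization. Bidirectional fit vs DMSO.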

Molecules are shown by their SMILES. The source made the active and inactive calls. Rule for the calls: active = hit-call score of the fitted dose curve at least 0.9, where 1 is the maximum; inactive = score below 0.9.

Chain of Cytochrome P450 2C19 (Homo sapiens) (P33261 whole entry, looked up): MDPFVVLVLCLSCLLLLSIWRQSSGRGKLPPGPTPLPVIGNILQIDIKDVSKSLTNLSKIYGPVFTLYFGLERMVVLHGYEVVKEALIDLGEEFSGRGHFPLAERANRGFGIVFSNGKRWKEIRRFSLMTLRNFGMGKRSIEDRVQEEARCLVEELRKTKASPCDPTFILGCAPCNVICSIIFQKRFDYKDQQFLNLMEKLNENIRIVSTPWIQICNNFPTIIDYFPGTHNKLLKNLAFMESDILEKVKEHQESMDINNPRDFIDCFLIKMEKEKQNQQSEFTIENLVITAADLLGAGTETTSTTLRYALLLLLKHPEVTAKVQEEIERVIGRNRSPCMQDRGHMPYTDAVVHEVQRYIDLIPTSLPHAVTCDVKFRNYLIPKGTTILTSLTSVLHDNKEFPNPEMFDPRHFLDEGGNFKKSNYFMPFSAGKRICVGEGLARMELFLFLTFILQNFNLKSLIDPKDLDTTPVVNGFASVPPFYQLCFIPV
Chain of Caspase-3 (Homo sapiens) (P42574 whole entry, looked up): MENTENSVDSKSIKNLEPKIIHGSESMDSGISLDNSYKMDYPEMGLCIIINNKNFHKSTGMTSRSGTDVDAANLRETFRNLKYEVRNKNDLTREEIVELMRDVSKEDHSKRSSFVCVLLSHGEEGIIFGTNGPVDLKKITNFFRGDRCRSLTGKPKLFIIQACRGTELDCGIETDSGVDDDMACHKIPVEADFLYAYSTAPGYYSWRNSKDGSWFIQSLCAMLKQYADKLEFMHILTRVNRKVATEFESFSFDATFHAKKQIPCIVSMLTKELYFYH
Chain of Apoptosis regulator Bcl-2 (Homo sapiens) (P10415 whole entry, looked up): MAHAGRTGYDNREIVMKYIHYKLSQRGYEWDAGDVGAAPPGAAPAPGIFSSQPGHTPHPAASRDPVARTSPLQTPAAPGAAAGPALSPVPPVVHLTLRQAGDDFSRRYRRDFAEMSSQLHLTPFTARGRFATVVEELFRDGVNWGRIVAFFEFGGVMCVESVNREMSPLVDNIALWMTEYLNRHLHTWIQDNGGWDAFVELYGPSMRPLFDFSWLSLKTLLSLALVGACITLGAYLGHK
Chain of Cytochrome P450 3A4 (Homo sapiens) (P08684 whole entry, looked up): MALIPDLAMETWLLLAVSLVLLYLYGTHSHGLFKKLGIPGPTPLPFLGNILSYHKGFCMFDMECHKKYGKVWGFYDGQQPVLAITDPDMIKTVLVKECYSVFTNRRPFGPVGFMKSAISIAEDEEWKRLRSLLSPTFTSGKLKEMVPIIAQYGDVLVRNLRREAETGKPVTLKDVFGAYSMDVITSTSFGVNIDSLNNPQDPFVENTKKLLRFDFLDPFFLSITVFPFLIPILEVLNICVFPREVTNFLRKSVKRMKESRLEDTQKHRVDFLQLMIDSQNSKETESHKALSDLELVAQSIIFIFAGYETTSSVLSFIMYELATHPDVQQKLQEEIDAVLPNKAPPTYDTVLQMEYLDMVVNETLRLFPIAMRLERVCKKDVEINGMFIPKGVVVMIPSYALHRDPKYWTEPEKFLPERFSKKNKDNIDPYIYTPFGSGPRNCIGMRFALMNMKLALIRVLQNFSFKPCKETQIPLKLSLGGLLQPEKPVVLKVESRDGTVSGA

For orientation: AC50 means the concentration at which the activity in the assay is half-maximal. As to `CC[C@H](c1ccc(O)cc1)[C@@H](CC)c1ccc(O)cc1`, the outcome (in [1]; in [3]; in [4]; with CYP2C8 (gene 1558); with CYP2C9 (gene 1559); in experiment [7]) was inactive. Besides, the compound was classed as inactive in experiment [8]. Besides, the half-maximal activity concentration (AC50) was 78.4 µM (active) with Caspase-3 (Homo sapiens); 83.4 µM (active) in experiment [2]; 79.4 µM (active) in experiment [5]; 80.3 µM (active) in experiment [6]; 87.9 µM (active) with CYP2E1 (gene 1571); 76.7 µM (active) with CYP4A11 (gene 1579). The AC50 in experiment [9] is 78.7 µM (active); in experiment [10], 88.4 µM (active); with CYP3A5 (gene 1577) it was 70.3 µM (active); in [11], 80.7 µM (active).
With `CC#C[C@]1(O)CC[C@H]2[C@@H]3CCC4=CC(=O)CCC4=C3[C@@H](c3ccc(N(C)C)cc3)C[C@@]21C`, the AC50 in experiment [1] was 19 µM (active); with Caspase-3 (Homo sapiens) it was 27.4 µM (active); in [3] it was 26.4 µM (active); in [4], 27.6 µM (active); in experiment [5] it was 34 µM (active); in experiment [6] it was 33 µM (active). Also, the half-maximal activity concentration (AC50) with CYP2C8 (gene 1558) was 28 µM (active); with CYP2C9 (gene 1559) it was 50 µM (active); in the experiment with CYP2E1 (gene 1571), 19.6 µM (active); with CYP4A11 (gene 1579), 23.9 µM (active); in [7] it was 29.2 µM (active); in experiment [8] it was 4.48 µM (active). The AC50 is 8.69 µM (active) in experiment [9], 50 µM (active) in [10] and 35.1 µM (active) in experiment [11]. Also, the compound was called inactive (in [2]; with CYP3A5 (gene 1577)).
As for `CCCCOCCO`, the call (in experiment [1]; with Caspase-3 (Homo sapiens); in [2]; in experiment [3]; in experiment [4]; in experiment [5]) was inactive. The call (in experiment [6]; in the experiment with CYP2C8 (gene 1558); with CYP2C9 (gene 1559); with CYP2E1 (gene 1571); with CYP4A11 (gene 1579); in [12]) was inactive. In addition, the compound was classed as inactive (in experiment [7]; in experiment [8]; in [9]; in [10]; with CYP3A5 (gene 1577); in experiment [11]).
